# Measured values as given in PubChem BioAssay (NCATS).
# Inconclusive results are not listed. A call without a number means that no potency is given here. Active and inactive are the calls of the source. Calls follow the shape of the dose curve; as a rule, active = well fitted inhibition curve with a large enough effect; inconclusive = small, poorly fitted or top-dose-only effect; inactive = flat fitted curve, though single readings scatter.
# Key:
# Experiment in all cases: qHTS assay to identify novel small-molecules to repurpose for Merkel cell carcinoma treatment (AID 1296009); also: nearly all actives have a fitted effect of over 60% in size
# MCC-13 = details: MCC and control cell lines, CellTiter-Glo viability, 72 h; series mostly up to 46 µM
# Outline: (§1)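 Luminescence from CellTiter-Glo, read 10 min after addition at room temperature, reported viability following a 72 hr, 37 degree celsius treatment with NPC or MIPE compounds in titration; values normalized to plate controls.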
# MCC-26 = details: MCC and control cell lines, CellTiter-Glo viability, 72 h; series mostly up to 46 µM
# Outline: as §1
# MKL-1 = details: MCC and control cell lines, CellTiter-Glo viability, 72 h; series mostly up to 46 µM
# Outline: as §1
# MKL-2 = details: MCC and control cell lines, CellTiter-Glo viability, 72 h; series mostly up to 46 µM
# Outline: as §1
# UISO = details: MCC and control cell lines, CellTiter-Glo viability, 72 h; series mostly up to 46 µM
# Outline: as §1
# CRL-7250 = details: MCC and control cell lines, CellTiter-Glo viability, 72 h; at 44.8 µM (top of the series) unless noted
# Outline: as §1
# HACAT = details: MCC and control cell lines, CellTiter-Glo viability, 72 h; at 44.8 µM (top of the series) unless noted
# Outline: as §1
# Potency is read from the fitted curve at half-maximal effect.
structure (smiles),measurement,setting,value
ClC1=C(Cl)[C@]2(Cl)[C@@H]3[C@@H]4C[C@@H]([C@H]5O[C@@H]45)[C@@H]3[C@@]1(Cl)C2(Cl)Cl,Potency,MCC-13,inactive
same,Potency,MCC-26,inactive
same,Potency,MKL-1,inactive
same,Potency,MKL-2,inactive
CC1(N2CCC(n3c([C@@H]4CCCNC4)nc4ccccc43)CC2)CCCCCCC1,Potency,MCC-13,inactive
same,Potency,MCC-26,inactive
same,Potency,MKL-1,23500 nM (active)
same,Potency,MKL-2,13200 nM (active)
CC=C(C)C(=O)N[C@@H](c1ccccc1)[C@@H](O)C(=O)O[C@H]1C[C@@]2(O)[C@@H](OC(=O)c3ccccc3)[C@@H]3[C@]4(OC(C)=O)CO[C@@H]4C[C@H](O)[C@@]3(C)C(=O)[C@H](OC(C)=O)C(=C1C)C2(C)C,Potency,MKL-1,inactive
same,Potency,MKL-2,inactive
S=C(SSC(=S)N1CCCCC1)N1CCCCC1,Potency,MCC-13,168 nM (active)
same,Potency,MCC-26,133 nM (active)
same,Potency,MKL-1,133 nM (active)
same,Potency,MKL-2,94.4 nM (active)
same,Potency,UISO,94.4 nM (active)
CCCN1CCO[C@@H]2c3cc(O)ccc3OC[C@@H]21,Potency,MCC-13,inactive
same,Potency,MCC-26,inactive
same,Potency,MKL-1,inactive
same,Potency,UISO,inactive
CC(C)Oc1cccc(NC(=O)c2ccccc2C(F)(F)F)c1,Potency,MCC-13,inactive
same,Potency,MCC-26,inactive
same,Potency,MKL-1,inactive
COc1ccc(C(c2ccc(OC)cc2)C(Cl)(Cl)Cl)cc1,Potency,MCC-13,inactive
same,Potency,MCC-26,inactive
O=C(O)c1cc(Oc2ccc(C(F)(F)F)cc2Cl)ccc1[N+](=O)[O-],Potency,MCC-13,inactive
same,Potency,MCC-26,inactive
same,Potency,MKL-1,inactive
same,Potency,MKL-2,inactive
same,Potency,UISO,inactive
CCCCC(CC)COC(=O)c1ccc(N(C)C)cc1 (stereo unspecified),outcome,CRL-7250,inactive
CO[C@H]1CCC(O[C@H]2C[C@H]([C@]3(C)CC[C@]4(C[C@H](O)[C@@H](C)[C@@H]([C@@H](C)C=C(C)C(=O)[C@H](C)C[C@H](C)C(=O)O)O4)O3)O[C@]3(O[C@@H]([C@H]4O[C@@](O)(CO)[C@H](C)C[C@H]4C)C[C@H]3C)[C@H]2C)O[C@H]1C (stereo partly specified),Potency,MCC-26,inactive
same,Potency,MKL-1,935 nM (active)
same,Potency,MKL-2,662 nM (active)
CCOC(=O)[C@@H](N)CCC(=O)N[C@@H](CSCc1ccccc1)C(=O)N[C@@H](C(=O)OCC)c1ccccc1,outcome,CRL-7250,inactive
CC(C)OC(=O)C1=CN(C(=O)c2ccc(F)c(F)c2)CC(C)(C)c2c1[nH]c1ccccc21,outcome,CRL-7250,inactive
C[C@@H]1CN(c2c(F)c(N)c3c(=O)c(C(=O)O)cn(C4CC4)c3c2F)C[C@H](C)N1,outcome,CRL-7250,inactive [at 17.4 µM]
CCc1c(C)[nH]c2c1C(=O)C(CN1CCOCC1)CC2 (stereo unspecified),outcome,CRL-7250,inactive
CN1[C@H]2CC(O)C[C@H]1[C@H]1O[C@H]12 (stereo partly specified),Potency,MCC-13,inactive
same,Potency,MCC-26,inactive
same,Potency,MKL-1,inactive
same,Potency,MKL-2,inactive
COc1ccc2c(c[n+](C)c3c4cc5c(cc4ccc23)OCO5)c1OC,Potency,MKL-1,2350 nM (active)
same,Potency,MKL-2,743 nM (active)
CCCCCCCCc1ccc(O)cc1,Potency,MCC-13,inactive
same,Potency,MCC-26,inactive
COCC1(CO)C(=O)C2CCN1CC2 (stereo unspecified),outcome,HACAT,inactive
same,Potency,MCC-13,inactive
same,Potency,MCC-26,inactive
same,Potency,MKL-1,2090 nM (active)
CN1CCN(c2c(F)cc3c(=O)c(C(=O)O)cn4c3c2OCN4C)CC1,outcome,CRL-7250,inactive [at 17.4 µM]
C[C@@]12OC(=O)[C@]1([C@@H](O)[C@@H]1C=CCCC1)NC(=O)[C@H]2CCCl,Potency,MCC-13,3320 nM (active)
same,Potency,MCC-26,833 nM (active)
same,Potency,MKL-1,1180 nM (active)
same,Potency,MKL-2,526 nM (active)
same,Potency,UISO,1480 nM (active)
Nc1ccc(Cl)cc1N,Potency,MCC-13,inactive
same,Potency,MCC-26,inactive
same,Potency,UISO,inactive
O=C(C=Cc1c(C(=O)O)[nH]c2cc(Cl)cc(Cl)c12)Nc1ccccc1,outcome,CRL-7250,inactive
C=CCON=C(C[C@H]1O[C@@H]2O[C@]3(C)CC[C@@H]4[C@H](C)CC[C@@H]([C@H]1C)[C@@]24OO3)[C@H]1O[C@@H]2O[C@]3(C)CC[C@H]4[C@H](C)CC[C@@H]([C@@H]1C)[C@@]24OO3,Potency,MCC-26,inactive
same,Potency,MKL-1,1180 nM (active)
CC(C)CCCC(C)CCCC(C)CCCCC(C)CCCC(C)CCCC(C)C (stereo unspecified),outcome,CRL-7250,inactive
CC(=O)[O][Hg][c]1ccccc1,Potency,MCC-13,1060 nM (active)
same,Potency,MCC-26,2660 nM (active)
same,Potency,MKL-2,106 nM (active)
same,Potency,UISO,841 nM (active)
O=S(c1cc(Cl)cc(Cl)c1O)c1cc(Cl)cc(Cl)c1O,outcome,CRL-7250,inactive
C=CCC1=C(C)C(OC(=O)C2C(C=C(C)C)C2(C)C)CC1=O (stereo unspecified),outcome,HACAT,inactive [at 92 µM]
same,Potency,MCC-13,inactive
same,Potency,MCC-26,inactive
N#C[C@H](O[C@@H]1O[C@H](CO[C@@H]2O[C@H](CO)[C@H](O)[C@H](O)[C@H]2O)[C@H](O)[C@H](O)[C@H]1O)c1ccccc1,Potency,MCC-26,inactive
